The entries come from a sample that favours hits as a whole.
Tg IFNy HTS: inhibitors of Toxoplasma gondii growth with IFN-gamma; Toxoplasma gondii growth in IFN-gamma-treated host cells; stronger effect = lower value; activity change, negative = inhibition, % (test concentration not listed); hit rate 3.8% among 69,000; AID 1259416; in the data active = activity change below about -70%, passing the limit was not always enough;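 note: host cells are HeLa cells infected with Toxoplasma gondii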
The depositor's hits bear a star; i = inactive; ! = not active in a repeat.

SMILES	Tg IFNy HTS
CCS(=O)(=O)c1cccc(-c2cc(C(=O)NC3CCN(C)CC3)c(C)c3[nH]c4ncc(C)cc4c23)c1	-80*
O=C(Nc1ccccc1)c1ccccc1O	-18
Cc1oc(C2CCN(C(=O)Cc3c(F)cccc3Cl)CC2)nc1C(=O)N1CCCC1	-73*
COc1ccc(C2(NCc3ccc(O)c(CN4CCN(C)CC4)c3)CCCC2)cc1	45
O=C(CC1CC2(CCN(C(=O)Nc3ccccc3)CC2)Oc2ccccc21)NC1CC1 (configuration not stated)	4
CC(C)(C)c1ccc(C(=O)Nc2ccc3oc(-c4ccccc4)nc3c2)cc1	-84*
COCCN1CCc2cc(C(=O)O)c(-c3ccnn3C)nc2CC1	381
CCn1c(C2CCCN(C(=O)CCN3CCCO3)C2)nn(C)c1=O (configuration not stated)	0
Cc1ccc(S(=O)(=O)N2CCC3(CC(C(=O)NCC(C)C)=NO3)C2)cc1 (configuration not stated)	0
CCc1ccn2cc(-c3cc(-c4ccccc4)no3)nc2c1	-81*
Cc1cc(C)cc(NC(=O)CN2C(=O)CCc3cc(Br)ccc32)c1	-40
CC(=O)Nc1ccc(Cl)c(C(=O)NCCCCc2ccccn2)c1	-4
N#Cc1c(-c2ccccc2)cc(-c2ccc(Cl)cc2)nc1N	10
O=c1cc(CSc2nc3ccccc3o2)[nH]c2nc3ccccc3n12	-97*
CCc1nc(NC(=O)c2cc3cc(C)ccc3nc2C)n[nH]1	-23
Cc1ccc(Cl)cc1NC(=O)C(=O)NCCc1csc(-c2cccc(F)c2)n1	-64
CCCN1C(=O)CCc2cc(NC(=O)c3cc(Cl)ccc3OC)ccc21	-93*
CCCCOc1ccc(C(=O)NCCc2csc(-c3ccc(OC)cc3)n2)cc1	-110*
CC(C)N1CCOCC2(CN(Cc3ccc(F)cc3)CCO2)C1 (configuration not stated)	2
CCc1nc(SCC(=O)N2CCCC3(CCNCC3)CC2)n[nH]1	34
COc1c(F)cccc1C(=O)NCCc1nnc2n1CCNCC2	7
O=C(c1ccccc1F)N1CCc2c([nH]c3ccccc23)C1c1ccccc1 (configuration not stated)	39
C#C[C@]1(O)CC[C@H]2[C@@H]3CCc4cc(O)ccc4[C@H]3CC[C@@]21C	-79*!
COc1cccc2c1C(=O)c1c(O)c3c(c(O)c1C2=O)C[C@@](O)(C(C)=O)C[C@@H]3O[C@H]1C[C@H](N)[C@H](O)[C@H](C)O1	-72*!
COc1cc(-c2cccc(NC(C)=O)c2)cc(OC)c1OC	11
SMILES	Tg IFNy HTS
COC(=O)c1cnc(NN2C(=O)CCC2=O)nc1C(F)(F)F	65
COc1ccc(-n2cccn2)c(CN2CCC(n3nc(C)cc3C)C2)c1 (configuration not stated)	-5
COc1cc(-c2nc3ccccc3n2C)cc(OC)c1OC	2
Cc1cccc(SC2CCN(Cc3ccccc3C(=O)O)CC2)c1	1
NS(=O)(=O)c1ccc(NC(=O)Nc2ccc(F)cc2)cc1	25
Cc1cc(C)n(Cc2nc(-c3ccc(NC(=O)c4ccc(C#N)cc4)cc3)oc2C)n1	-13
CCN1c2cc(C)ccc2-n2cccc2C12CCN(C(=O)Nc1cccc(SC)c1)CC2	-87*
O=C(COc1ccccc1)N1C[C@H]2CC=CC[C@H]2C1	6
Cc1cc(C)n(CCCC(=O)N2CCC3(CN(C)C(=O)O3)C2)n1 (configuration not stated)	-1
Cc1cccc(NC(=O)CN2C(=O)CCc3cc(S(=O)(=O)N4CCCCC4)ccc32)c1	1
C=CCN1C[C@H]2CN(CC3CCOCC3)CCC[C@@]2(C(=O)OCC)C1	2
Cc1nc2sc3c(c2c(=O)[nH]1)CCC3	11
Cc1ccc(NC(=O)CN2CCC3(CC2)N=C(c2cccc(F)c2)C(=O)N3)cc1F	-37
O=C(NCc1csc2ccc(Cl)cc12)c1cccnc1Oc1ccc(Cl)cc1	-61
Cc1ccc(NC(=O)c2nnn(Cc3nc(-c4ccccc4)oc3C)c2C)c(Br)c1	47
Cc1ccsc1S(=O)(=O)N1CC[C@@H]2OCCN(C)[C@@H]2C1	-9
COC(C)(C)C(=O)N1CCC(c2cc(Cc3c(F)cccc3F)cc(C)n2)CC1	-57
Cc1c(C(=O)Nc2ccc(N3CCC(N4CCOCC4)CC3)c(C#N)c2)cnn1-c1ccc(Cl)cc1	-84*
Cc1cccc(C)c1NC(=O)c1nnn(Cc2nc(-c3ccc(Cl)cc3)oc2C)c1C	-122*
O=S(=O)(c1ccc(F)cc1)N1CCc2nc(-c3ccccc3)sc2C1	45
CCN1C(=O)N(Cc2cccc(OC)c2)C(=O)C12CCN(Cc1ccc3c(c1)CCCN3C)CC2	12
Cc1nc2ccc(C(=O)O)cc2nc1C	6
OCCNc1ncnc2ccc(-c3cccc4[nH]ccc34)cc12	-57
CO[C@@H]1CN(C)C(=O)c2ccc(NC(=O)c3cccnc3)cc2OC[C@@H](C)N(CC2CCCCC2)C[C@H]1C	144
O=C(c1nc(-c2cccc(F)c2)n2c1CCCCC2)N1CCN(c2ncccn2)CC1	6
SMILES	Tg IFNy HTS
CCOc1ccc(Nc2nc(-c3nnc(-c4ccccc4)o3)nc3ccccc23)cc1	i
Cc1nc(NC(=O)CCC(=O)NCc2cc(Cl)c3c(c2)OCCCO3)sc1C	7
CN1CC2(CCCN(C(=O)c3cc(-c4ccccc4O)n[nH]3)CC2)OC1=O (configuration not stated)	3
C[C@@H]1CN([C@@H](C)CO)C(=O)c2cc(NC(=O)Nc3ccc(C(F)(F)F)cc3)ccc2O[C@@H](C)CCCCO[C@@H]1CN(C)S(=O)(=O)c1ccc(Cl)cc1	213
CCn1c(C(C)C)nc2cc(N)ccc21	202
O=C(CSCCOc1ccccc1)N1CCOCC1	55
Cc1noc(-c2cc(=O)n(CC(=O)Nc3ccc4c(c3)OCO4)c3ccccc23)n1	-18
CCOC(=O)N1CCC2(CC1)N=C(c1ccccc1O)CC(c1cc(Cl)ccc1O)N2 (configuration not stated)	-36
Cc1cccc(CN2C[C@H]3[C@H](C(=O)N4CCOCC4)CCS(=O)(=O)[C@H]3C2)c1	-1
N#Cc1ccc(OCC2CN(c3ncccn3)Cc3cncn3C2)nc1 (configuration not stated)	5
CC(=O)NCC1=CCCN(C(c2ccccc2)c2ccccc2)C1	5
C=CCn1c(=O)c(C(=O)Nc2cccc(Cl)c2C)c(O)c2ccccc21	103
O=C(CSc1ccccn1)N1CC(=O)N(C2CCCCC2)CC(OCc2cccnc2)C1 (configuration not stated)	2
Cc1nnc(Sc2nc(Sc3nnc(C)s3)nc(N3CCCCC3)n2)s1	-84*
C=CC(=O)N1CCCC(c2nc(CCNC(=O)C(C)C)cs2)C1 (configuration not stated)	33
CCCCCCCCCCCCCCCC(=O)OC[C@H](NC(=O)C(Cl)Cl)[C@H](O)c1ccc([N+](=O)[O-])cc1	20
O=C(Cc1ccc2c(c1)OCO2)N1CCC(c2nc(-c3ccsc3)cc(=O)[nH]2)CC1	-80*
CC(C)(C)c1ccc(C(=O)CCCN2CCC(OC(c3ccccc3)c3ccccc3)CC2)cc1	-86*
CCOc1ccc(S(=O)(=O)N2CCC3(CC2)Nc2cc(F)ccc2-n2cccc23)cc1	23
CCCNC(=O)N1CCc2nc(-c3ccc(C)cc3)sc2C1	6
Cc1cc(NC(=O)c2nc(-c3cccc(F)c3)n3c2CCCCC3)no1	236
C[C@@H]1CN([C@H](C)CO)C(=O)c2cc(NS(=O)(=O)c3cn(C)cn3)ccc2O[C@H]1CN(C)C(=O)Nc1cccc2ccccc12	-1
CC(C)C(=O)C1CC2(CO1)c1ccccc1CN2C(=O)c1ccccc1 (configuration not stated)	-3
O=C(c1ncn2c1CN(CC1CC1)S(=O)(=O)c1ccccc1-2)N1CCC(O)CC1	-7

Bioassay records as filed in PubChem.
